Results as given in PubChem BioAssay AID1159580 (chemical genetic matrix, 2015).
Screen size: about 5,500 compounds; about 2,000 (36%) were called active. Not shown: some 18% with an inconclusive outcome. Cut-off read from the data, not from the text of the source: active = normalized growth mostly below about 0.91 (no sharp cut-off); inconclusive = no clear call, values can overlap the other calls; inactive = mostly above about 0.92. The list shows a part of the results.

Test: chemical genetic growth profiling, strain panel (AID 1159580);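 note: tested at 20 µM; growth read once vehicle control cultures reached saturation at 30 °C; 1 = growth at the plate median or of vehicle wells; lower values mean less growth of the strain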
Settings: S. cerevisiae deletion strains, growth OD
[1] = locus YAL013W, strain DEP1, hits give low values
[2] = locus YNL153C, strain GIM3, hits give low values
[3] = locus YPL055C, strain LGE1, hits give low values
[4] = locus YCL061C, strain MRC1, hits give low values
[5] = locus YHR030C, strain SLT2, hits give low values
[6] = locus YJL187C, strain SWE1, hits give low values
[7] = locus YHR079C, strain IRE1, hits give low values
[8] = locus YJL095W, strain BCK1, hits give low values
[9] = locus YJR066W, strain TOR1, hits give low values
[10] = locus YLR113W, strain HOG1, hits give low values
[11] = locus YNL183C, strain NPR1, hits give low values
[12] = locus YOR231W, strain MKK1, hits give low values
[13] = locus YPL256C, strain CLN2, hits give low values

Measured: normalized growth

N[C@@]1(C(=O)O)CC[C@@H](C(=O)O)C1
inactive: [1] 1.02 | locus YAL040C, strain CLN3, hits give low values 1.01 | locus YCL061C, strain MRC1 (second series), hits give low values 1 | locus YDR363W, strain ESC2, hits give low values 1.04 | locus YER002W, strain NOP16, hits give low values 1.01 | locus YGR229C, strain SMI1, hits give low values 1.03 | [2] 1 | locus YNL175C, strain NOP13, hits give low values 1.01 | locus YNL197C, strain WHI3, hits give low values 1.02 | locus YNL224C, strain SQS1, hits give low values 1.02 | locus YOR083W, strain WHI5 (second series), hits give low values 1.01 | [3] 1.02

N#C/C(=C\Nc1ccc2c(c1)OCCO2)S(=O)(=O)c1ccc(C(F)(F)F)cn1
active: [5] 0.593 | [6] 0.733 | locus YLR085C, strain ARP6, hits give low values 0.742 | locus YNL298W, strain CLA4 (second series), hits give low values 0.835
inactive: [1] 0.985 | locus YBR229C, strain ROT2, hits give low values 1 | [4] 1.03 | locus YDL101C, strain DUN1, hits give low values 0.995 | locus YDL134C, strain PPH21, hits give low values 1 | locus YDR150W, strain NUM1, hits give low values 1.01 | locus YEL061C, strain CIN8, hits give low values 0.974 | locus YGR078C, strain PAC10, hits give low values 1.02 | locus YHR087W, strain rtc3, hits give low values 1.01 | locus YJR043C, strain POL32, hits give low values 1.02 | locus YJR075W, strain HOC1, hits give low values 1.02 | locus YKL190W, strain CNB1, hits give low values 0.98 | locus YLR039C, strain RIC1, hits give low values 1.02 | locus YLR058C, strain SHM2 (second series), hits give low values 1 | locus YLR262C, strain YPT6, hits give low values 1.01 | locus YML094W, strain GIM5, hits give low values 0.906 | locus YMR219W, strain ESC1, hits give low values 0.993 | locus YMR263W, strain SAP30, hits give low values 1.02 | [2] 1.02 | locus YNL322C, strain KRE1, hits give low values 0.996 | locus YNR030W, strain Alg12, hits give low values 0.978 | [3] 1.11 | locus YPL241C, strain CIN2, hits give low values 0.966 | locus YPR135W, strain CTF4, hits give low values 1.06

O=C(O)c1cccc2cccc(C(=O)O)c12
active: locus YAR019C, strain CDC15, hits give low values 0.085 | locus YBL105C, strain PKC1, hits give low values 0.0837 | locus YBR135W, strain CKS1, hits give low values 0.0904 | locus YBR136W, strain MEC1, hits give low values 0.0904 | locus YBR160W, strain CDC28, hits give low values 0.086 | locus YDL017W, strain CDC7, hits give low values 0.0824 | locus YDL028C, strain MPS1, hits give low values 0.0878 | locus YDL108W, strain KIN28, hits give low values 0.0876 | locus YDL214C, strain PRR2, hits give low values 0.0872 | locus YDR052C, strain DBF4, hits give low values 0.0886 | locus YDR054C, strain cdc34, hits give low values 0.0879 | locus YDR477W, strain SNF1, hits give low values 0.0946 | locus YER123W, strain YCK3, hits give low values 0.0991 | locus YER133W, strain GLC7, hits give low values 0.0939 | locus YFL009W, strain cdc4, hits give low values 0.0889 | locus YFL029C, strain CAK1, hits give low values 0.0833 | locus YFR003C, strain YPI1, hits give low values 0.0828 | locus YFR019W, strain FAB1, hits give low values 0.0952 | locus YGR040W, strain KSS1, hits give low values 0.11 | locus YGR052W, strain FMP48, hits give low values 0.113 | locus YGR092W, strain DBF2, hits give low values 0.107 | [5] 0.123 | [7] 0.109 | locus YHR082C, strain KSP1, hits give low values 0.135 | locus YHR205W, strain SCH9, hits give low values 0.0046 | locus YIL147C, strain SLN1, hits give low values 0.0851 | [8] 0.118 | locus YJL128C, strain PBS2, hits give low values 0.0989 | locus YJL157C, strain FAR1, hits give low values 0.0897 | locus YJR016C, strain ILV3, hits give low values 0.0848 | locus YJR066W, strain TOR1 (second series), hits give low values 0.101 | [9] 0.145 | locus YKL048C, strain ELM1, hits give low values 0.12 | locus YKL067W, strain YNK1, hits give low values 0.0918 | locus YKL101W, strain HSL1, hits give low values 0.114 | locus YKL193C, strain SDS22, hits give low values 0.0868 | locus YKL203C, strain TOR2, hits give low values 0.108 | [10] 0.184 | locus YLR133W, strain CKI1, hits give low values 0.0857 | locus YLR403W, strain SFP1, hits give low values 0.00123 | locus YML070W, strain DAK1, hits give low values 0.117 | locus YMR001C, strain CDC5, hits give low values 0.0843 | locus YMR205C, strain PFK2 (second series), hits give low values 0.0905 | locus YMR277W, strain FCP1, hits give low values 0.0893 | locus YNL006W, strain LST8, hits give low values 0.077 | locus YNL020C, strain ARK1, hits give low values 0.0896 | locus YNL161W, strain CBK1, hits give low values 0.0944 | [11] 0.112 | locus YNL207W, strain RIO2, hits give low values 0.0871 | locus YNL222W, strain SSU72, hits give low values 0.089 | locus YNL307C, strain MCK1 (second series), hits give low values 0.103 | locus YOL078W, strain AVO1, hits give low values 0.0865 | locus YOL136C, strain PFK27, hits give low values 0.0961 | locus YOR061W, strain CKA2, hits give low values 0.0989 | locus YOR119C, strain RIO1, hits give low values 0.104 | [12] 0.115 | locus YOR329C, strain SCD5, hits give low values 0.082 | locus YPL031C, strain PHO85, hits give low values 0.102 | locus YPL153C, strain RAD53, hits give low values 0.101 | locus YPL204W, strain HRR25, hits give low values 0.0938 | locus YPL209C, strain IPL1, hits give low values 0.0815 | [13] 0.162 | locus YPR025C, strain CCL1, hits give low values 0.0896 | locus YPR106W, strain ISR1, hits give low values 0.281 | strain NNK1, hits give low values 0.0867 | strain TSCII, hits give low values 0.0877

O=C(O)c1cccc(O)c1O
inactive: locus YAL021C, strain ccr4, hits give low values 1.02 | locus YAL026C, strain drs2, hits give low values 1.02 | locus YAL030W, strain snc1, hits give low values 1.01 | locus YBL061C, strain skt5, hits give low values 1.03 | locus YBR009C, strain hhf1, hits give low values 1.02 | locus YBR023C, strain chs3, hits give low values 1.02 | locus YBR171W, strain sec66, hits give low values 1.03 | locus YBR231C, strain swc5, hits give low values 1.02 | locus YBR279W, strain paf1, hits give low values 1.02 | locus YCL011C, strain gbp2, hits give low values 1.02 | locus YCL016C, strain dcc1, hits give low values 1.01 | [4] 1.01 | locus YCL069W, strain vba3, hits give low values 1.02 | locus YCR088W, strain abp1, hits give low values 1.02 | locus YDL005C, strain med2, hits give low values 1.02 | locus YDL040C, strain nat1, hits give low values 1.02 | locus YDR001C, strain nth1, hits give low values 1.02 | locus YDR069C, strain doa4, hits give low values 1.02 | locus YDR137W, strain rgp1, hits give low values 1.02 | locus YDR159W, strain sac3, hits give low values 1.03 | locus YDR195W, strain ref2 0.997 | locus YDR297W, strain sur2, hits give low values 1.02 | locus YDR334W, strain swr1, hits give low values 1.02 | locus YDR335W, strain msn5, hits give low values 1.02 | locus YDR392W, strain spt3, hits give low values 1.04 | locus YEL003W, strain gim4, hits give low values 1.02 | locus YEL037C, strain rad23, hits give low values 1.02 | locus YEL061C, strain CIN8 (second series), hits give low values 1.02 | locus YER015W, strain faa2, hits give low values 1.03 | locus YER016W, strain bim1, hits give low values 1.01 | locus YER111C, strain swi4, hits give low values 1.03 | locus YER155C, strain BEM2 (second series), hits give low values 1.04 | locus YFR010W, strain ubp6, hits give low values 1.02 | locus YGL167C, strain pmr1, hits give low values 1.02 | locus YGL173C, strain kem1, hits give low values 1.03 | locus YGL227W, strain vid30, hits give low values 1.03 | locus YGL240W, strain doc1, hits give low values 1.02 | locus YGL253W, strain hxk2, hits give low values 1.02 | locus YHR013C, strain ard1, hits give low values 1.02 | locus YHR027C, strain rpn1, hits give low values 1.01 | [5] 1.06 | [7] 1.03 | locus YHR142W, strain chs7, hits give low values 1.01 | locus YJL092W, strain hpr5, hits give low values 1.02 | locus YJL095W, strain BCK1 (second series), hits give low values 1.01 | [8] 1.03 | locus YJL115W, strain asf1, hits give low values 1.03 | locus YJL129C, strain trk1, hits give low values 1.04 | locus YJL154C, strain vps35, hits give low values 1.02 | locus YJL164C, strain tpk1, hits give low values 1 | locus YJL166W, strain qcr8, hits give low values 1.02 | [6] 1.03 | [9] 0.99 | locus YKL160W, strain elf1, hits give low values 1.03 | locus YKR026C, strain gcn3, hits give low values 1.03 | locus YKR091W, strain srl3, hits give low values 1.02 | locus YLL001W, strain dnm1, hits give low values 1.02 | locus YLL026W, hits give low values 1.02 | locus YLL041C, strain sdh2, hits give low values 1.02 | locus YLR027C, strain aat2, hits give low values 1.01 | [10] 1.06 | locus YLR221C, strain rsa3, hits give low values 1.01 | locus YLR258W, strain gsy2, hits give low values 1.02 | locus YLR262C, strain YPT6 (second series), hits give low values 1.02 | locus YLR320W, strain mms22, hits give low values 1.03 | locus YLR342W, strain FKS1, hits give low values 1.03 | locus YLR357W, strain rsc2, hits give low values 1.01 | locus YLR370C, strain arc18, hits give low values 1.01 | locus YLR384C, strain iki3, hits give low values 1.02 | locus YML120C, strain ndi1, hits give low values 1.01 | locus YMR058W, strain fet3, hits give low values 1.02 | locus YMR125W, strain sto1, hits give low values 1.04 | locus YMR129W, hits give low values 1.03 | locus YMR205C, strain PFK2, hits give low values 1.03 | locus YMR231W, strain pep5, hits give low values 1.02 | locus YNL071W, strain lat1, hits give low values 1.01 | [11] 0.987 | locus YNL209W, strain ssb2, hits give low values 1.02 | locus YNL248C, strain rpa49, hits give low values 1.01 | locus YNL322C, strain KRE1 (second series), hits give low values 1.02 | locus YNR049C, strain mso1, hits give low values 1.02 | locus YOR001W, strain rrp6, hits give low values 1.03 | locus YOR070C, strain gyp1, hits give low values 1.02 | locus YOR080W, strain dia2, hits give low values 1.02 | locus YOR083W, strain WHI5, hits give low values 1.03 | locus YOR106W, strain vam3, hits give low values 1.02 | [12] 1.05 | locus YOR265W, strain rbl2, hits give low values 1.01 | locus YOR270C, strain vph1, hits give low values 1.05 | locus YOR290C, strain snf2, hits give low values 1.03 | locus YPL051W, strain arl3, hits give low values 1.02 | locus YPL078C, strain atp4, hits give low values 1.03 | locus YPL106C, strain sse1, hits give low values 1.02 | locus YPL240C, strain hsp82, hits give low values 1.03 | [13] 1.05
